IL1B secr inh: inhibitors of inflammasome signaling (IL-1 beta secretion) | AID 743279 | 4.7% of 360,000 active | THP-1 LPS/ATP IL-1B secretion, AlphaLISA, 16 h; hits give low values | activity change, % at 57.5 µM; in the data active means activity change below about -50%; inconclusive means mostly about -30% to -49%
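THP-1 cells pretreated 1 hr with compounds (up to 57.5 uM final), then stimulated with LPS (250 ng/mL final) plus ATP (1.25 mM final); secreted IL-1B measured by AlphaLISA after 16 hr, decreased signal indicating inhibition.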
Giardia killer: Giardia lamblia killing | AID 540267 | Giardia lamblia trophozoite viability | 0.15% of 340,000 active | activity change, % at 7.66 µM, hits read low; in the data active means activity change below about -80%; inconclusive means between about -30% and that limit;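 further: parasites exposed to compound for two days anaerobically before the ATP read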
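Giardia trophozoites, 100 cells per well, were exposed to compounds for 48 hrs at 37 deg C under anaerobic conditions; viability was then read as ATP content by bioluminescence after 15-30 min at room temperature.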
DT40 TDP1 CPT: growth inhibition of DT40 Tdp1-/-;hTDP1 cells with camptothecin (screen for TDP1 inhibitors); chicken DT40 Tdp1-/-;hTDP1 cells + 20 nM CPT, ATP luminescence, 48 h; Potency, µM (top dose mostly 46.2 µM), usual class: inhibitors; 12% of 420,000 active; further: nearly all actives have a fitted effect of over 55% in size
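Cell growth measured by CellTiter-Glo luminescence after a minimum 48 h, 37 C compound exposure with 20 nM CPT in Tdp1-knockout DT40 cells stably expressing hTDP1, seeded 400/well; qHTS titration format.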
ELG1 DNA repair: blocks ELG1-dependent DNA repair in HEK293T cells; HEK293T ELG1-luciferase reporter, luminescence, 16 h; DNA damage induced by 5-fluorouridine; 2.3% of 330,000 active; Potency, µM (doses to about 46.1 µM), actives largely listed as inhibitors; AID 504467; further: nearly all actives have a fitted effect of over 55% in size
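In this reporter screen, reduction of luminescence relative to DMSO vehicle indicated activity. Compounds and 5-fluorouridine were added together to 2,000 cells per well, incubated for 16 hr at 37 °C, then developed with ONE-Glo.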
TDP1 block: TDP1 (human) enzyme inhibition; Q9NUW8; recombinant TDP1, AlphaScreen DNA substrate cleavage; Potency, µM (highest dose often 130 µM), usual class: inhibitors; 0.28% of 350,000 active; further: nearly all actives have a fitted effect of over 40% in size
Target sequence (Q9NUW8 whole entry, looked up): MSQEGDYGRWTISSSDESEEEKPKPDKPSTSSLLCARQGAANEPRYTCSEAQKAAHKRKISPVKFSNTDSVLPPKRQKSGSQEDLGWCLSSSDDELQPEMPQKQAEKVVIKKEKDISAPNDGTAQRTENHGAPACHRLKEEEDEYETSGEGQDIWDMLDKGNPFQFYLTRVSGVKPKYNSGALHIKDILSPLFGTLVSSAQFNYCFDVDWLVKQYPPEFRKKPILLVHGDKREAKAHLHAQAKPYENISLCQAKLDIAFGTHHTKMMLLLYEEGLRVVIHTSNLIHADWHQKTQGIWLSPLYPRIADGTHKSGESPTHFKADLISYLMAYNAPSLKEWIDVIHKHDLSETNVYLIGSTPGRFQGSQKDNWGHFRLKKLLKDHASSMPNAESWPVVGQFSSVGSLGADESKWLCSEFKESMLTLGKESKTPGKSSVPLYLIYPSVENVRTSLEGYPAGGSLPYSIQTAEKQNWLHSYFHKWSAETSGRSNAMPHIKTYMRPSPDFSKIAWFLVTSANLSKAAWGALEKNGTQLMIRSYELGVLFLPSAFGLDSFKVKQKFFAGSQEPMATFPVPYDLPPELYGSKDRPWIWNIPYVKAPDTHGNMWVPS
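Steps: enzyme plus compound, 15 min RT; add biotin/phosphotyrosine-FITC oligonucleotide (15 nM final), react 5 min; add donor/acceptor beads (10 ug/ml final), 10 min; read AlphaScreen. Tdp1 at 1 nM final.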
TDP1 cell noCPT: qHTS for Inhibitors of human tyrosyl-DNA phosphodiesterase 1 (TDP1): qHTS in cells in absence of CPT | DT40 Tdp1-/- hTDP1 cells, no CPT, ATP luminescence, 48 h | Potency, µM (series often up to 46.2 µM), actives largely listed as inhibitors | 15% of 420,000 active; further: nearly all actives have a fitted effect of over 55% in size
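Chicken DT40 Tdp1-/- cells complemented with human TDP1, screened without camptothecin (DMSO vehicle only), 400 cells/well. Compounds pin-transferred, cells incubated at 37 °C for at least 48 hr. Growth read as ATP-dependent luminescence (CellTiter-Glo, 30 min at RT).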
Hits are given with their value; – = inactive; ? = inconclusive; · = no result given; [ ] = remark or other dose. Only some compounds are listed: those with a hit (about 19% of all), similar ones and a draw of the others. Unless noted, the call rests on the fitted dose curve; in most records, active means well fitted curve in the direction sought with a large enough effect; inconclusive means small, poorly fitted or top-dose-only effect, or another doubt; inactive means no such curve, though single readings can be large; an effect the other way counts as inactive or inconclusive.

SMILES	IL1B secr inh	Giardia killer	DT40 TDP1 CPT	ELG1 DNA repair	TDP1 block	TDP1 cell noCPT
CCCCCC(O)/C=C/C=C\CCCCCCCC(=O)O (stereo not given)	·	·	·	·	–	·
O=C(CNC(=O)c1ccccc1Cl)OC(C(=O)Nc1cc(C(F)(F)F)ccc1Cl)c1ccccc1 (stereo not given)	·	·	·	·	–	·
O=C(C(=O)c1cc(Br)ccc1O)c1cc(Br)ccc1O	-83.6	–	?	·	·	23.1µM
COc1ccc(CCN(C(=O)C(F)(F)F)C(C(=O)NC2CCCCC2)c2ccc(C)s2)cc1OC (stereo not given)	–	–	11.6µM	–	–	9.2µM
O=C(O)c1ccccc1N=Cc1c(O)n(-c2nccs2)c(=O)c2ccccc12	–	–	?	?	–	–
Cc1ccc(S(=O)(=O)N[C@H](C(=O)OCC(=O)N2N=C(c3ccc(Cl)cc3)CC2c2ccco2)C(C)C)cc1 (stereo not given in full)	–	–	23.1µM	?	–	23.1µM
COc1ccc(C2CC(c3ccc4ccccc4c3OC(C)=O)=NN2C(=O)/C=C/c2ccccc2)cc1 (stereo not given)	–	–	?	–	–	?
COc1cc2c(cc1OC)C1=C(C#N)CCC(=O)N1CC2	–	–	–	–	–	–
COc1ccc(C(=O)N2CCc3cc(OC)c(OC)cc3C2c2cccc([N+](=O)[O-])c2)cc1OC (stereo not given)	?	–	?	–	–	18.4µM
CC(=O)C[C@H](O)CC(=O)[C@H]1OC(=O)CCCCCCCCc2ccccc21	–	–	?	–	–	?
CCc1ccc(C=C2SC(=S)N(CCCC(=O)Nc3ccc(C(=O)O)cc3)C2=O)cc1	–	·	?	·	·	18µM
COc1ccccc1N1CCN(CC2CN3C(=O)N(C)c4ccccc4C3=N2)CC1 (stereo not given)	·	·	?	·	–	?
Cc1ccc(Cn2nnc3c(=O)[nH]c(C4CCCN(S(=O)(=O)c5ccccc5F)C4)nc32)cc1 (stereo not given)	–	–	–	?	·	–
O=C(COc1ccc(/C=N/NS(=O)(=O)c2ccccc2)cc1)Nc1cccc(Cl)c1	–	–	?	–	–	21µM
CCn1cc(C(=O)N2CCc3ccccc32)c(=O)c2cc(S(=O)(=O)N3CC(C)CC(C)C3)ccc21 (stereo not given)	–	–	15µM	?	–	?
O=C(NCc1cccnc1)c1ccc(-c2cc3ccccc3oc2=O)cc1	–	–	11.6µM	–	·	?
CC(=O)Nc1ccc(OC(=O)c2ccccc2O)cc1	·	·	0.581µM	·	–	?
S=c1[nH]ccn1-c1cccc(Cl)c1	–	–	–	–	–	–
C[C@H](NC(=O)c1nc[nH]c1C(=O)N[C@H](C)c1ccccc1)C(=O)OC(C)(C)C	–	–	14.6µM	?	–	?
COc1ccccc1NC(=O)Nc1nc(CC(=O)NCc2ccccn2)cs1	–	–	?	?	·	25.9µM
CCOC(=O)c1c(S(=O)(=O)N2CCCC(C(=O)NCc3ccc(Cl)cc3)C2)c(C)n(C)c1C (stereo not given)	·	·	13µM	·	–	?
CC(C)(C)c1ccc(C(=O)C2CCCN(C(=O)C3CCOCC3)C2)cc1 (stereo not given)	–	–	?	–	–	16µM
FC(F)(F)c1cccc(NC(=S)NCc2ccccc2)c1	–	–	21µM	–	–	23µM
CC(C)CCNC(=O)CN1C(=O)CSc2ccc(S(=O)(=O)N3CCCCC3)cc21	·	·	?	·	–	?
COc1ccc(CCNC(=O)Nc2nc(C(N)C3CCCCC3)cs2)cc1OC (stereo not given)	-52.3	·	?	·	·	?
SMILES	IL1B secr inh	Giardia killer	DT40 TDP1 CPT	ELG1 DNA repair	TDP1 block	TDP1 cell noCPT
COc1cccc(C(c2nnnn2Cc2ccccc2)N2CCN(C(=O)c3ccco3)CC2)c1OC (stereo not given)	–	–	?	–	–	23µM
CCc1cc2c(NCc3ccccc3)nc(C)nc2s1	–	?	16.4µM	–	·	8.2µM
CC(C)c1cc(-c2nc(-c3ccccc3)no2)n[nH]1	·	·	?	·	–	?
CCN(CC(=O)Nc1ccc(S(=O)(=O)N2CCCC2)cc1)Cc1ccccc1	–	–	16µM	–	–	?
C[C@H](CO)N1C[C@H](C)[C@@H](CN(C)CC2CCCCC2)Oc2ccc(NS(C)(=O)=O)cc2C1=O	–	–	–	–	–	–
COc1cccc(CN2CCC(N(CCc3ccccc3)Cc3ccccc3)CC2)c1OC	-61.7	–	?	?	–	29.1µM
O=C(NCC1CCCO1)c1csc(Nc2cccc3ccccc23)n1 (stereo not given)	–	–	18.4µM	?	–	14.6µM
CCn1c(C(=O)N2CCC(C(=O)NCCc3ccc(C)cc3)CC2)cc2sccc21	·	·	16µM	·	–	21µM
COc1ccc(CCNC(=O)c2cc(C)oc2C)cc1OC	–	–	–	–	·	?
CCCC[n+]1c(-c2ccc(Cl)cc2Cl)csc1Nc1ccccc1	–	–	?	–	–	20.6µM
COc1ccc(CC(N)c2csc(NC(=O)c3cc(C(C)(C)C)oc3C)n2)cc1 (stereo not given)	-57	·	23µM	·	·	?
O=C(NC1CC1)C1CCN(C2CCN(C(=O)/C=C/c3cccc(F)c3F)CC2)CC1	–	–	–	–	–	–
COc1ccc2c(c1)-c1nc(NC(=O)c3ccco3)sc1CC2	–	–	?	?	–	14.6µM
Cn1cc(C(C[N+](=O)[O-])c2ccccc2)c2ccccc21 (stereo not given)	–	–	?	?	·	?
CCC(C)(C(=O)NC1CCCCC1)N(Cc1cccs1)C(=O)Cc1cccs1 (stereo not given)	–	–	?	–	–	?
COc1cc2c(cc1OC)CN(C(=O)/C=C/c1ccc(F)cc1)CC2	–	–	?	–	–	?
COc1ccccc1CN(C)C(=O)C(NC(=O)Cc1cccc2ccccc12)C(C)C (stereo not given)	-62	–	?	–	–	23µM
COc1ccc(OCC(=O)Nc2cc(NC(=O)c3ccco3)ccc2OC)cc1	-55	–	–	?	–	?
O=c1oc2c(-c3cccc(F)c3)cc(O)cc2s1	–	–	?	–	–	?
CO[C@H]1COC(=O)[C@H](C)NC(=O)C/C=C\[C@@H](C)[C@H](OC)COC(=O)C/C=C\[C@@H]1C	·	·	·	·	–[21 µM]	·
C(=NN=C1c2ccccc2-c2ccccc21)c1ccc2c(c1)OCO2	–	–	?	·	·	–
O=C1c2ccccc2C(=O)N1Cc1cc(-c2ccc(Cl)cc2)no1	–	–	–	·	·	–
CC1CCCC(C)N1CCCNC(=O)C1CCCN(c2ncnc3c2nc2n3CCCCC2)C1 (stereo not given)	–	–	–	–	–	–
CC1=C(c2ccc(F)cc2)S(=O)(=O)N=C1N1CCC(C(=O)NCCc2ccco2)CC1	·	·	–	·	–	–
CCOC(=O)c1c(NC(=O)c2cccs2)sc2c1CC(C)(C)OC2	?	–	?	9.2µM	·	26µM
COc1ccc(/C=N\NC(=O)COc2ccc(C(C)(C)C)cc2)cc1Cn1nc(C)cc1C	–	–	?	–	–	20.6µM
CCOC(=O)N1CCN(c2cc(N3CCN(CC)CC3)c(F)cc2[N+](=O)[O-])CC1C (stereo not given)	?	–	21µM	–	–	?

Source: PubChem BioAssay
